Data: ChEMBL document CHEMBL1961873, “Compounds: GSK PKIS; Assays: Nanosyn kinase panel” (2012)

Assays:
[1] = target: Platelet-derived growth factor receptor beta (Homo sapiens) (UniProt P09619); details: at 1 µM;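 also: each value is a mean percent inhibition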
[2] = target: Tyrosine-protein kinase FRK (Homo sapiens) (UniProt P42685); details: at 0.1 µM
[3] = target: Tyrosine-protein kinase FRK (Homo sapiens) (UniProt P42685); details: at 1 µM
[4] = target: Protein-tyrosine kinase 2-beta (Homo sapiens) (UniProt Q14289); details: at 0.1 µM
[5] = target: Protein-tyrosine kinase 2-beta (Homo sapiens) (UniProt Q14289); details: at 1 µM
[6] = target: Proto-oncogene tyrosine-protein kinase receptor Ret (Homo sapiens) (UniProt P07949); details: at 0.1 µM
Sequence of Proto-oncogene tyrosine-protein kinase receptor Ret (Homo sapiens) (P07949 whole entry): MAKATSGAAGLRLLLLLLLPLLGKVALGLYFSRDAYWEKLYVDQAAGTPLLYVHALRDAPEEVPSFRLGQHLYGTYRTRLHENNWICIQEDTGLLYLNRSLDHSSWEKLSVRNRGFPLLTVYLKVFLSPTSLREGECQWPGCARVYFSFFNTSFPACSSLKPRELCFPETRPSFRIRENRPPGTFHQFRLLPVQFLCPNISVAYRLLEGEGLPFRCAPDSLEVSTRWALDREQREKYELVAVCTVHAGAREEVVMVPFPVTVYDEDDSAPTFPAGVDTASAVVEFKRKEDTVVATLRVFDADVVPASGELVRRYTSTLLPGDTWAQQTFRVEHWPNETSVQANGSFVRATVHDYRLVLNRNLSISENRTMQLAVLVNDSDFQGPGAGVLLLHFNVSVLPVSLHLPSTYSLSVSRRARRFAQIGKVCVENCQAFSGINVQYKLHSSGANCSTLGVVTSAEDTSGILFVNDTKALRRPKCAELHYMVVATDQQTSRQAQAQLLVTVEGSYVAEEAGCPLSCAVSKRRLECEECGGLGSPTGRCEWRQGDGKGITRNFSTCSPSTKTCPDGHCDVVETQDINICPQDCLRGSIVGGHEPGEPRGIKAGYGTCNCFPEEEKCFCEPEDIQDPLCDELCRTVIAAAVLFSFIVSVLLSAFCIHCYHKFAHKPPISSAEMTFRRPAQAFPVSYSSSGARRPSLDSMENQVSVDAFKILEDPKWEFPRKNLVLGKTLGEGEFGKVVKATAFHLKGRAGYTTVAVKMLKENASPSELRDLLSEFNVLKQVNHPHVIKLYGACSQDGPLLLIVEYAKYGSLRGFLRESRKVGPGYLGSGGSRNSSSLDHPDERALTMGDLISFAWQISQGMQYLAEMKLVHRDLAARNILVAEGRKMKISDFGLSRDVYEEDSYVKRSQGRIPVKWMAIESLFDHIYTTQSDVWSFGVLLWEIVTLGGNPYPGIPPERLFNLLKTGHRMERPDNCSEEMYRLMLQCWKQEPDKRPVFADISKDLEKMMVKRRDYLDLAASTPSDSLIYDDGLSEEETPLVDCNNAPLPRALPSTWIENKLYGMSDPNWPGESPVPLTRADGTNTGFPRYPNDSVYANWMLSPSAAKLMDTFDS

[7] = target: Proto-oncogene tyrosine-protein kinase receptor Ret (Homo sapiens) (UniProt P07949); details: at 1 µM
[8] = test system: Proto-oncogene tyrosine-protein kinase receptor Ret (Homo sapiens), P07949 [V804L]; details: at 0.1 µM
Sequence of Proto-oncogene tyrosine-protein kinase receptor Ret (Homo sapiens), P07949 [V804L] (P07949 whole entry V804L): as the sequence (P07949 whole entry) above, with V804L counted along it

[9] = test system: Proto-oncogene tyrosine-protein kinase receptor Ret (Homo sapiens), P07949 [V804L]; details: at 1 µM
[10] = test system: Proto-oncogene tyrosine-protein kinase receptor Ret (Homo sapiens), P07949 [Y791F]; details: at 0.1 µM
Sequence of Proto-oncogene tyrosine-protein kinase receptor Ret (Homo sapiens), P07949 [Y791F] (P07949 whole entry Y791F): as the sequence (P07949 whole entry) above, with Y791F counted along it

[11] = test system: Proto-oncogene tyrosine-protein kinase receptor Ret (Homo sapiens), P07949 [Y791F]; details: at 1 µM
[12] = target: Macrophage-stimulating protein receptor (Homo sapiens) (UniProt Q04912); details: at 0.1 µM
Sequence of Macrophage-stimulating protein receptor (Homo sapiens) (Q04912 25-304 limits assumed): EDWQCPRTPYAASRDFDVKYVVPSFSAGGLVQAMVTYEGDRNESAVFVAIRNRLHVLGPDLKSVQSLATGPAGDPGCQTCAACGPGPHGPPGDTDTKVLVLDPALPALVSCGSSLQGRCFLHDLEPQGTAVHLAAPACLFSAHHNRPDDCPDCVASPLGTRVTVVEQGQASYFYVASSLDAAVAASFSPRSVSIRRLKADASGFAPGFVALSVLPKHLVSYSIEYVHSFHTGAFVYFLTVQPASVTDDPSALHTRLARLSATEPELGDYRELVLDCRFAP
Sequence of Macrophage-stimulating protein receptor (Homo sapiens) (Q04912 310-1400 limits assumed): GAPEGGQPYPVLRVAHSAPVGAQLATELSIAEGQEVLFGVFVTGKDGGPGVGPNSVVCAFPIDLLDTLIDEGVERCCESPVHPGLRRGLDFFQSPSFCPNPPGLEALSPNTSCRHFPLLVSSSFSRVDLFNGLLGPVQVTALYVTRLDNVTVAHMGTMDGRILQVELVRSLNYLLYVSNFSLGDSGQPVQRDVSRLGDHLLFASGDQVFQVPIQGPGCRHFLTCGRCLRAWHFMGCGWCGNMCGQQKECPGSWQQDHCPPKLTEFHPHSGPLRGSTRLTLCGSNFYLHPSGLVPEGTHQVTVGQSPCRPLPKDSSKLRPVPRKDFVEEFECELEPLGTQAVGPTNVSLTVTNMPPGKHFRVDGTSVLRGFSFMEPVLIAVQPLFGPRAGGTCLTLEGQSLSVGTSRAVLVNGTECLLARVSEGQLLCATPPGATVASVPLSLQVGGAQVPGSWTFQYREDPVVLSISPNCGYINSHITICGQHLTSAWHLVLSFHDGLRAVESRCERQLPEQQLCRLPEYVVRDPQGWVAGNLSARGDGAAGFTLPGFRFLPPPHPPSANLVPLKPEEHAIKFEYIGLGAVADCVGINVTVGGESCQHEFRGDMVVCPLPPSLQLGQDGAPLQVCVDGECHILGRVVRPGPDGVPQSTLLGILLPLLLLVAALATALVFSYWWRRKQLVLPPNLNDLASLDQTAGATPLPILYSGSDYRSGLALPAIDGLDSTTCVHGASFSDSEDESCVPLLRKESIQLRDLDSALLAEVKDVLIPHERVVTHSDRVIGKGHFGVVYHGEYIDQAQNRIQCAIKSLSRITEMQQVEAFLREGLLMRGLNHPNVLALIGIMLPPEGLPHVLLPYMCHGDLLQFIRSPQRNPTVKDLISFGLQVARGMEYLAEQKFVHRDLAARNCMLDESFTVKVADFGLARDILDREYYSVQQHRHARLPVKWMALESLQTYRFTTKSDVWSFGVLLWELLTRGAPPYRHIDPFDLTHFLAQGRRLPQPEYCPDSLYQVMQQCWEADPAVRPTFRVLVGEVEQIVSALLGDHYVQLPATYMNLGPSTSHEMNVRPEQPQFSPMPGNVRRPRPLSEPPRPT

[13] = target: Macrophage-stimulating protein receptor (Homo sapiens) (UniProt Q04912); details: at 1 µM
[14] = target: Proto-oncogene tyrosine-protein kinase ROS (Homo sapiens) (UniProt P08922); details: at 0.1 µM
[15] = target: Proto-oncogene tyrosine-protein kinase ROS (Homo sapiens) (UniProt P08922); details: at 1 µM
[16] = target: Proto-oncogene tyrosine-protein kinase Src (Homo sapiens) (UniProt P12931); details: at 0.1 µM
Sequence of Proto-oncogene tyrosine-protein kinase Src (Homo sapiens) (P12931 2-536 limits assumed): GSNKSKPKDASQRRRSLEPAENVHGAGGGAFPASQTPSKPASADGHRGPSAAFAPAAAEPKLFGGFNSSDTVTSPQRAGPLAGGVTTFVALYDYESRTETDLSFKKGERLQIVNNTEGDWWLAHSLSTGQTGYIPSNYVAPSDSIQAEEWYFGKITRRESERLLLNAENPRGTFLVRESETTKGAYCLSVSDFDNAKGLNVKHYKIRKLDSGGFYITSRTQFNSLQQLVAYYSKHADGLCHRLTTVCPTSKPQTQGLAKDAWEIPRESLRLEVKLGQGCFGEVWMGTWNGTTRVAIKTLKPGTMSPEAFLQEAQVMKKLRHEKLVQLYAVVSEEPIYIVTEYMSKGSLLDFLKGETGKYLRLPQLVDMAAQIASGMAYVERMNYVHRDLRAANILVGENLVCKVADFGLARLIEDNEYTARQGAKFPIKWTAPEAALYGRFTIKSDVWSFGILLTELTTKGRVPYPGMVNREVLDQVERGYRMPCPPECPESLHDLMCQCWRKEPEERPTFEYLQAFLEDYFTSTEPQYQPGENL

[17] = target: Proto-oncogene tyrosine-protein kinase Src (Homo sapiens) (UniProt P12931); details: at 1 µM
[18] = target: Tyrosine-protein kinase Srms (Homo sapiens) (UniProt Q9H3Y6); details: at 0.1 µM
Sequence of Tyrosine-protein kinase Srms (Homo sapiens) (Q9H3Y6 whole entry): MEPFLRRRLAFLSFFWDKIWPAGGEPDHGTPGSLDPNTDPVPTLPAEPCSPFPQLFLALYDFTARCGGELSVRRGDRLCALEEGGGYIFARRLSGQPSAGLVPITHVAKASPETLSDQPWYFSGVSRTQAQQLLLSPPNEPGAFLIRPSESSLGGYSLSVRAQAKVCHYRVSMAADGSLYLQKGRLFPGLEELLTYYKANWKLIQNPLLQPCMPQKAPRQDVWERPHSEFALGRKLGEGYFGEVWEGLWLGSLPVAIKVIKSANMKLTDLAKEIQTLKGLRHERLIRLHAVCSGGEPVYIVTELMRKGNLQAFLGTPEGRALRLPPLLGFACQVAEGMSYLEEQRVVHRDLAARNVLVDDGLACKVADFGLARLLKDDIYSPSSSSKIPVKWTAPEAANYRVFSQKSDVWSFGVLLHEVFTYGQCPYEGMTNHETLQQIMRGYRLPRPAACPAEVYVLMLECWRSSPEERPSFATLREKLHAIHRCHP

[19] = target: Tyrosine-protein kinase Srms (Homo sapiens) (UniProt Q9H3Y6); details: at 1 µM
[20] = target: Tyrosine-protein kinase SYK (Homo sapiens) (UniProt P43405); details: at 0.1 µM;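 also: reported percentages are mean inhibition values for SYK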

Sequence of Platelet-derived growth factor receptor beta (Homo sapiens) (P09619 whole entry): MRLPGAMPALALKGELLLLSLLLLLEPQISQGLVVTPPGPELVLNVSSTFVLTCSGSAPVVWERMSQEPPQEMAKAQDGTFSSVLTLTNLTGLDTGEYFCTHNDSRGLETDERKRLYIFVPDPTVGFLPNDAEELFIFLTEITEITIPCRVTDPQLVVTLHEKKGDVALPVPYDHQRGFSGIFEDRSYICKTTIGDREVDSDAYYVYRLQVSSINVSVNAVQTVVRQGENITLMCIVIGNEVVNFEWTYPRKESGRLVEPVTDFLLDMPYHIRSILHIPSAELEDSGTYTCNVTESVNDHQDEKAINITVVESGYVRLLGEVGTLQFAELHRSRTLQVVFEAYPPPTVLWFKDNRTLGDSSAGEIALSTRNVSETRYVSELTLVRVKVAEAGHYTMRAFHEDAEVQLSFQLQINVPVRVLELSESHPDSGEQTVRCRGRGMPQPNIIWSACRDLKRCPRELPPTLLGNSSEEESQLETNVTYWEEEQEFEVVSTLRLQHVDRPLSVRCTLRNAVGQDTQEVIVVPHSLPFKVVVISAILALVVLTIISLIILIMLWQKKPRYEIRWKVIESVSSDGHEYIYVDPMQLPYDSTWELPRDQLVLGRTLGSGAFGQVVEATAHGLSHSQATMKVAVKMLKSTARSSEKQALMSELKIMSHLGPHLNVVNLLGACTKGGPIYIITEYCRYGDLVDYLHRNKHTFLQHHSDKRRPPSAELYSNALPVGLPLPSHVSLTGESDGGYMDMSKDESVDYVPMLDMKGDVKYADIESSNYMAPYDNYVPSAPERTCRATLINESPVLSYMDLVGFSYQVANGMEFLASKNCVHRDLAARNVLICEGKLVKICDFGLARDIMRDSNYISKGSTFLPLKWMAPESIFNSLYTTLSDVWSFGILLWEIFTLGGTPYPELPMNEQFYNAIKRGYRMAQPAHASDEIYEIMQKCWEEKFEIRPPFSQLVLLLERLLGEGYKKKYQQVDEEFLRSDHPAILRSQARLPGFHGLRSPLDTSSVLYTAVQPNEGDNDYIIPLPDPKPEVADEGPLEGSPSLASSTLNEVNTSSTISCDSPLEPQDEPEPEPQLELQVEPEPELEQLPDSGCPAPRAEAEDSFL

Row | SMILES | inhibition [1] [%] | inhibition [2] [%] | inhibition [3] [%] | inhibition [4] [%] | inhibition [5] [%] | inhibition [6] [%] | inhibition [7] [%] | inhibition [8] [%] | inhibition [9] [%] | inhibition [10] [%] | inhibition [11] [%] | inhibition [12] [%] | inhibition [13] [%] | inhibition [14] [%] | inhibition [15] [%] | inhibition [16] [%] | inhibition [17] [%] | inhibition [18] [%] | inhibition [19] [%] | inhibition [20] [%]
1 | COc1ccc2cc(-c3c(-c4ccncc4)nc(-c4ccc([S+](C)[O-])cc4C)n3C)ccc2c1 (stereo not given) | 5.35 | -0.28 | -0.05 | -4.54 | -2.74 | 2.66 | 22.2 | 1.07 | 2.78 | 2 | 28.3 | 3.56 | 4.22 | 2.09 | 6.31 | 2.64 | 3.54 | 1.97 | 6.78 | -0.12
2 | COc1cc2ncn(-c3cc(OCc4cccs4)c(C(N)=O)s3)c2cc1OC | 72.5 | 1.41 | 1.32 | 3.08 | 6.94 | 11.9 | 43.5 | 7.23 | 24.7 | 15 | 54.5 | 5.86 | 7.33 | 7.93 | 30.5 | 3.31 | 17.6 | 2.39 | 7.35 | 0.21
3 | COc1cccc(/C=N/Nc2ncnc3c2cnn3-c2cccc(OC)c2)c1 | 11 | 2.06 | 3.36 | 1 | 10.2 | 0.27 | 6.95 | 0.36 | 1.63 | 3.95 | 6.96 | 0.75 | 4.77 | 5.15 | 8.27 | 7.02 | 17.5 | -1.15 | -3.63 | 2.69
4 | COc1ccc(-c2ccc3c(NC(=O)C4CC4)n[nH]c3n2)cc1 | 5.91 | 0.53 | -0.31 | 0.18 | 6.52 | 0.65 | 1.93 | 6.95 | 9.13 | 0.39 | 9.16 | 6.88 | 2.2 | 2.06 | 3.33 | 7.63 | 4.36 | -2.79 | 2.08 | 0.08
5 | COc1cc2ncn(-c3cc(OCCc4ccccc4)c(C(N)=O)s3)c2cc1OC | 49.9 | 0.72 | 1.86 | 3.82 | 4.2 | 3.22 | 23.2 | 0.58 | 9.89 | 6.66 | 21.3 | -1.46 | 6.81 | 3.89 | 6.98 | 1.6 | 12.9 | -2.94 | -2.68 | -2.02
6 | COc1ccc(C2=C(N3CCc4ccccc43)C(=O)NC2=O)cc1 | 12.1 | 2.66 | 0.27 | 11.7 | 16 | 9.66 | 6.15 | 5.21 | 7.12 | 6.21 | 9.39 | 9.63 | 6.83 | 6.01 | 9.68 | -1.55 | 10.8 | 7.78 | 14.7 | -4.17
7 | FC(F)(F)c1cccc(Nc2nccc(-c3cnn4nc(-c5ccccc5)ccc34)n2)c1 | 37.1 | 1.24 | 0.8 | -1 | 7.77 | 0.18 | 2.88 | 3.76 | 4.5 | 3.91 | 9 | 3.97 | 1.8 | 0.97 | 9.02 | 5.04 | 8.31 | -0.79 | -0.77 | -0.05
8 | C/C(Nc1ccc(S(N)(=O)=O)cc1)=C1/C(=O)Nc2ccccc21 | 43.1 | 1.09 | 0.76 | -1.67 | 17.8 | 6.38 | 35.9 | 13 | 53.9 | 5.97 | 40.3 | 5.82 | 4 | 3.08 | 8.7 | -2.31 | 0.81 | 1.16 | 4.16 | -1.12
9 | NC(=O)Cc1ccccc1Oc1nccc(-c2c(-c3ccc(F)cc3)ncn2C2CCNCC2)n1 | 5.76 | 1.11 | 3.64 | 5.56 | 3.38 | 5.79 | 3.25 | 2.51 | 0.95 | 3.81 | 4.66 | -4.83 | 4.24 | 6.52 | 7.32 | 1.88 | 5.52 | -1.62 | -0.3 | -2.13
10 | NCc1ccc(-n2c(-c3nonc3N)nc3cnccc32)cc1 | 37.3 | 1.83 | 1.83 | 11.2 | 9.24 | 5.69 | 7.7 | 7.22 | 9.65 | 7.37 | 7.16 | 2.95 | 2.64 | 15.3 | 33 | 9.83 | 9.77 | -2.58 | -2.9 | -3.99
11 | NC(=O)c1cc(-c2ccncc2)cc(-c2ccccc2)c1N | 26 | 3.05 | 7.89 | 10.8 | 13.4 | 6.99 | 27 | 2.8 | 6.36 | 6.34 | 42.3 | 4.63 | 2.14 | 5.79 | 14.7 | 10.4 | 59.8 | 0.18 | 5.81 | -0.73
12 | Fc1ccc(-c2ncn(C3CCNCC3)c2-c2ccnc(Oc3ccc4c(c3)OCO4)n2)cc1 | 12.7 | 3.01 | 4.4 | 7 | 9.57 | 3.97 | 6.88 | 9.21 | 12.4 | 14.5 | 12.8 | 3.59 | 4.19 | 4.93 | 8.59 | 7.77 | 8.43 | -2.94 | -4.12 | -0.62
13 | Clc1ccc(CNc2nccc(-c3cnn4ncccc34)n2)cc1 | 13.8 | 0.01 | 1.32 | -4.51 | 2.8 | 0.88 | 5.75 | -0.76 | 5.56 | -0.42 | 20.4 | -1.7 | 6.29 | 0.86 | 6.59 | 0.82 | 6.25 | 0.35 | -1.1 | 2.92
